Results on 21 molecules are retold here after PubChem BioAssay (Tox21).

“And” between values parts separate entries of the source, which are not always exact repeats. Identical values can stand only once. Inconclusive results are not listed. The source holds several records for some structures; these can differ, active in one and inactive in another. The source made the active and inactive calls. Unless noted, the call rests on the fitted dose curve; in most records, active means well fitted curve in the direction sought with a large enough effect in the repeat runs; inconclusive means weak or mixed curves; inactive means no such curve, though single readings can be large; an effect the other way counts as inactive or inconclusive.

The target in test [1] is Thyrotropin-releasing hormone receptor (Homo sapiens) (UniProt P34981). Description: qHTS assay to identify small molecule agonists of the thyrotropin-releasing hormone receptor (TRHR) signaling pathway (AID 1346891; calls by dose curve; further: potency means the concentration at half of the fitted maximal effect; on activation: series mostly up to about 58 µM). The procedure, abridged:
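Agonist-mode intracellular calcium readout: kinetic fluorescence over 3 min at 1 s intervals after compound addition to TRHR-HEK293 cells (18 h seeded, 2 h dye-loaded at 37 C). Fifteen concentrations, triplicates.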

A short description of test [2]: Human pregnane X receptor (PXR) small molecule agonists, qHTS cell viability counter screen (AID 1346977). Further: nearly all actives have a fitted effect of over 50% in size. Further: potency means the concentration at half of the fitted maximal effect. The procedure, abridged: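 Same-well viability read: CellTiter-Fluor added after 23 hr compound exposure, fluorescence measured 1 hr later. Cells were PXR-Luc HepG2 seeded at 2,000/well in 5% charcoal-stripped FBS medium, rested 5 hr before dosing at 37 C.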
Background: qHTS replaces the single test concentration by a dilution series.

Test [3] is described as follows: Caspase-3/7 induction in HepG2 cells by small molecules, qHTS assay (AID 1346978). Further: nearly all actives have a fitted effect of over 15% in size. Further: potency means the concentration at half of the fitted maximal effect. The procedure, abridged:
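Caspase-3/7 induction was measured by Caspase-Glo 3/7 luminescence (30 min, room temperature) after a 17 hr compound exposure of wild-type HepG2 cells seeded at 2,000 per well and pre-incubated 5 hr.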

A short description of test [4]: Caspase-3/7 induction in CHO-K1 cells by small molecules, qHTS cell viability counter screen (AID 1346979). Further: nearly all actives have a fitted effect of over 35% in size. Further: potency means the concentration at half of the fitted maximal effect. A digest of the protocol:
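Cytotoxicity counter screen: CellTiter-Fluor added to compound-treated wild-type CHO-K1 cells at 16 h (37C, 5% CO2), fluorescence measured 1 h later; same wells as caspase-3/7 measurement.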

Test [5] can be described thus: Caspase-3/7 induction in CHO-K1 cells by small molecules, qHTS assay (AID 1346980). Further: nearly all actives have a fitted effect of over 15% in size. A digest of the protocol:
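Luminescent Caspase-Glo 3/7 read (30min, room temperature) quantified apoptosis induction. Cells were wild-type CHO-K1, treated with compound for 17hr at 37 C and 5% CO2.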

Test [6] can be described thus: Caspase-3/7 induction in HepG2 cells by small molecules, qHTS cell viability counter screen (AID 1346981). Further: nearly all actives have a fitted effect of over 30% in size. Further: potency means the concentration at half of the fitted maximal effect. A digest of the protocol: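 After a 5-hr attachment period at 37 C and 5% CO2, wild-type HepG2 cells received compounds in DMSO. Sixteen hours later CellTiter-Fluor was dispensed and the fluorescent signal quantified after a further hour.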
The target of test [7] is Nuclear receptor subfamily 1 group I member 2 (Homo sapiens) (UniProt O75469). The test can be described thus: Human pregnane X receptor (PXR) small molecule agonists, qHTS assay (AID 1346982). Further: nearly all actives have a fitted effect of over 35% in size. Further: potency means the concentration at half of the fitted maximal effect. The procedure, abridged: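 Tox21 qHTS; PXR-Luc HepG2; compounds pinned from DMSO; 24 hr, 37 C; ONE-Glo luciferase detection, 30 min room temperature.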
Sequence of Nuclear receptor subfamily 1 group I member 2 (Homo sapiens) (O75469 whole entry, looked up): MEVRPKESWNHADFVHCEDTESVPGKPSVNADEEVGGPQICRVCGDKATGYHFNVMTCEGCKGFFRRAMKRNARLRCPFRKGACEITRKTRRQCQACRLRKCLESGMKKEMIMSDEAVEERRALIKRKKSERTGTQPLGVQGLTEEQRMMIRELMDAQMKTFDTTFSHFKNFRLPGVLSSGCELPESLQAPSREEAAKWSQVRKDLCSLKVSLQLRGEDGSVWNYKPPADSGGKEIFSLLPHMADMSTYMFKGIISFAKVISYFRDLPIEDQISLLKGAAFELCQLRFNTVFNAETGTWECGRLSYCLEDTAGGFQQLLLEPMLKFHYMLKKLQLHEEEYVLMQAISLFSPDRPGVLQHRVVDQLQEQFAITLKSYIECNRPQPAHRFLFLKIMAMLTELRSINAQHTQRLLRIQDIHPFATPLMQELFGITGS
In test [8] the target is Cytochrome P450 2D6 (Homo sapiens) (UniProt P10635). The test can be described thus: Cytochrome P450 Family 2 Subfamily D Member 6 (CYP2D6) small molecule antagonists: luciferase reporter qHTS assay (AID 1671196). Further: nearly all actives have a fitted effect of over 50% in size. Further: potency means the concentration at half of the fitted maximal effect. The procedure, abridged:
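Room-temperature luminescent CYP2D6 activity assay: compound preincubated 10 min with enzyme–substrate mix, NADPH-initiated reaction 1 h, detection reagent 20 min before reading.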
(In a reporter assay the amount or activity of a reporter protein is the signal.)

Test [9] deals with Nuclear receptor subfamily 1 group I member 2 (Rattus norvegicus) (UniProt Q9R1A7). Description: Rat pregnane X receptor (rPXR) activation by small molecules, qHTS assay (AID 1346983). Further: nearly all actives have a fitted effect of over 20% in size. Further: potency means the concentration at half of the fitted maximal effect. Particulars: rPXR luciferase reporter cells, One-Glo luminescence, 24 h; max activation: stronger effect = higher value. A digest of the protocol:
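Luminescent readout (One-Glo luciferase, 30 min room temperature) followed 24 hr compound treatment at 37 C of rPXR cells plated 2,000 per well and preincubated 5hr; qHTS format with compounds delivered in DMSO.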

In test [10] the target is Nuclear receptor subfamily 1 group I member 2 (Homo sapiens) (UniProt O75469). Description: Human pregnane X receptor (PXR) activation by small molecules, qHTS assay (AID 1346985). Further: nearly all actives have a fitted effect of over 40% in size. The procedure, abridged:
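DPX-2 cells (HepG2 co-transfected with a PXR response element and a CYP3A4-promoter luciferase construct) were seeded at 2,000 per well, rested 5 hr at 37C, then exposed to DMSO-dissolved compounds for 24 hr. Activation was read as luciferase luminescence.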
On the % scale 0 is the no-effect control and ±100 the full control effect.

Sequence of Nuclear receptor subfamily 1 group I member 2 (Rattus norvegicus) (Q9R1A7 whole entry, looked up): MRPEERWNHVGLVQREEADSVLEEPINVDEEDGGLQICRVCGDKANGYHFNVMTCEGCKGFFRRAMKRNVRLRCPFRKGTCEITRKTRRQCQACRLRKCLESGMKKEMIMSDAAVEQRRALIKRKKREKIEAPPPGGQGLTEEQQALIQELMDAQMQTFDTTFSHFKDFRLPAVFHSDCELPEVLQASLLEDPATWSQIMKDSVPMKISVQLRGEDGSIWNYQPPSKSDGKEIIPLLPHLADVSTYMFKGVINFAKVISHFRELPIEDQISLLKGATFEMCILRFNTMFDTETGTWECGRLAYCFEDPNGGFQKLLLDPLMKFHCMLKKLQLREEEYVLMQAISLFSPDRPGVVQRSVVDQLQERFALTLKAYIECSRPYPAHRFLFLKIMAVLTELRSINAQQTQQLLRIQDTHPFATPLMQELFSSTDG
Sequence of Thyrotropin-releasing hormone receptor (Homo sapiens) (P34981 whole entry, looked up): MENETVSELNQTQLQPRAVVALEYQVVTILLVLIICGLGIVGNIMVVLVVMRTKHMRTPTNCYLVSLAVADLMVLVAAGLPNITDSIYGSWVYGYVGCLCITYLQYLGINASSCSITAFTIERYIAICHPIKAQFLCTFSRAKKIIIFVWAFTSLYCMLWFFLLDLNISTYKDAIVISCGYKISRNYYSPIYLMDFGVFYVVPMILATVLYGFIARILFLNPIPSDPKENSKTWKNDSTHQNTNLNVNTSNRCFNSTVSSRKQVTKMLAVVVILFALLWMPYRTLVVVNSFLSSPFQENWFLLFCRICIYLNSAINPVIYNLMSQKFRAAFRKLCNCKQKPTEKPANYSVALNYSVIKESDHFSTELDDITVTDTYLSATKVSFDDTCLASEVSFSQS
Sequence of Cytochrome P450 2D6 (Homo sapiens) (P10635 whole entry, looked up): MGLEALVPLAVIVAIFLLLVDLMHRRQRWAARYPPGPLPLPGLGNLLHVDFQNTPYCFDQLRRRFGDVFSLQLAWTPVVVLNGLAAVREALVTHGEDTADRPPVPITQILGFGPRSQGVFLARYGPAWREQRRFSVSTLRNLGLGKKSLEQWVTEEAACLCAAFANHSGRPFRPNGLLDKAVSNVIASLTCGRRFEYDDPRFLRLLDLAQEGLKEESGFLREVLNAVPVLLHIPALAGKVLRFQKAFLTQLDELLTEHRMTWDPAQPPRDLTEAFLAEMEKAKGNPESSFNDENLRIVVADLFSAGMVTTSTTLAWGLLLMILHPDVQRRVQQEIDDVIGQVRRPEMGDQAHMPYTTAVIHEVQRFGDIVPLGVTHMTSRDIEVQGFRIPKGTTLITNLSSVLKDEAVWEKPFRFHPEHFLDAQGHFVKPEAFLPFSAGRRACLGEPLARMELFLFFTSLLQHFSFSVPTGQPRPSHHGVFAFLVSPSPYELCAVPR

With `Nc1ccc(Nc2ccccc2)cc1`, the Potency result in test [1], in test [3] and in test [5] was “inactive” in each case. The Potency was 30.3 µM (active) and 39.8 µM (active) and 30.6 µM (active) in test [2]; 53.9 µM (active) and 43.3 µM (active) and 48.6 µM (active) in test [4]; 42.8 µM (active) and 34.4 µM (active) and 48.6 µM (active) in test [6]; 24.1 µM (active) and 19.3 µM (active) and 34.4 µM (active) in test [7]; 35.2 µM (active) and 35.6 µM (active) in test [8].
With `O=C(/C=C/c1ccccc1)OCc1ccccc1`, the Potency entry in test [1], in test [2], in [3], in test [4], in test [5] and in test [6] was “inactive” throughout. In addition, the Potency result in [7], in test [10] and in test [8] was “inactive” throughout. Also, the max activation in test [9] is -0.887% (inactive).
As to `c1ccc2sc(SSN3CCOCC3)nc2c1`, the Potency result in test [1], in test [2], in [3], in test [5] and in test [6] was “inactive” throughout. For the same molecule, the Potency is 61 µM (active) and 61.1 µM (active) in [4]; 61 µM (active) and 68.6 µM (active) in test [7].
Take `CNCCCC12CCC(c3ccccc31)c1ccccc12`: the Potency result in test [1] and in [5] was “inactive” in each case. Moreover, the Potency in [2] was 27.3 µM (active); in [3] it was 27.3 µM (active); in [4] it was 61.1 µM (active) and inactive; in [6] it was 61.1 µM (active).
For the molecule `COc1c(Cl)c(Cl)c(Cl)c(Cl)c1Cl`, the Potency entry in [1], in [2], in test [3], in test [4], in [5] and in [6] was “inactive” throughout. In addition, the Potency entry in [7] and in [8] was “inactive” each time.
Regarding `C[C@]12CC[C@H]3[C@@H](CCC4=CC(=O)CC[C@@]43C)[C@@H]1CC[C@@H]2C(=O)CO`, the Potency result in [1], in [2], in test [3], in [4], in test [5] and in [6] was “inactive” throughout. The Potency result in test [10] and in test [8] was “inactive” throughout. Further, in [7], the Potency was 21.7 µM (active) and inactive.
Turning to `O=CCCCC=O`, the Potency entry in [1], in test [2], in test [3], in [4], in test [5] and in [6] was “inactive” in each case. Besides, the Potency entry in test [7], in test [10] and in test [8] was “inactive” each time. The max activation in test [9] is 4.17% (inactive).
As for `CCCCC(CC)COP(=O)(OCC(CC)CCCC)OCC(CC)CCCC` (stereo unspecified), the Potency result in [1], in test [2], in test [3], in test [4], in test [5] and in [6] was “inactive” throughout. In test [8], the Potency result was “inactive”. In addition, the Potency result in test [7] was “inactive and 4.86 µM (active)”.
As to `c1cc(-c2ccncc2)ccn1`, the Potency entry in test [1], in [2], in [3], in test [4], in [5] and in test [6] was “inactive” throughout. Further, the Potency result in [7] was “inactive”.
For `c1ccc2c(c1)Oc1ccccc1S2`, the Potency result in test [1], in test [2], in [3], in test [4], in [5] and in [6] was “inactive” in each case. Also, the Potency result in test [7] and in [8] was “inactive” throughout.
Regarding `COC(=O)C1=C(C)NC(C)=C(C(=O)OCCN(C)Cc2ccccc2)C1c1cccc([N+](=O)[O-])c1` (stereo unspecified), the Potency entry in test [1], in [3] and in test [5] was “inactive” each time. The Potency in test [2] was 27.1 µM (active) and 26.6 µM (active); in [4], 30.5 µM (active) and 26.6 µM (active); in test [6] it was 48.3 µM (active) and 26.6 µM (active).
Consider `C#C[C@]1(O)CC[C@H]2[C@@H]3CCC4=Cc5oncc5C[C@]4(C)[C@H]3CC[C@@]21C`, for which the Potency entry in test [1], in test [2], in test [3], in [5], in [6] and in test [10] was “inactive” throughout. Besides, the Potency in [4] is 43.3 µM (active) and 26.6 µM (active); in test [7], 30.6 µM (active) and 29.8 µM (active); in test [9], 7.94 µM (active).
Take `Cc1ccc(C)c(O)c1C`: the Potency entry in [1], in test [2], in [3], in [4], in [5] and in test [6] was “inactive” each time. Besides, the Potency result in test [7] and in test [8] was “inactive” each time.
Take `CCCC(=O)O`: the Potency result in test [1], in test [2], in test [3], in [4], in test [5] and in test [6] was “inactive” in each case. Also, the Potency entry in test [7], in test [10] and in test [8] was “inactive” each time. In addition, the max activation in test [9] was -1.54% (inactive).
Regarding `O=C1OC2(c3cc(Br)c(O)c(Br)c3Oc3c2cc(Br)c(O)c3Br)c2c(Cl)c(Cl)c(Cl)c(Cl)c21`, the Potency was 15.5 µM (active) and 23.6 µM (active) in test [1]; 2.51 µM (active) and 11.7 µM (active) in test [2]; 6.87 µM (active) and 14.8 µM (active) in [4]; 9.7 µM (active) and 16.6 µM (active) in test [6]; 24.2 µM (active) in test [8]. In addition, the Potency entry in [3], in test [5] and in test [7] was “inactive” throughout.
Consider `COc1ccc(C(=O)CC(=O)c2ccc(C(C)(C)C)cc2)cc1`, for which the Potency result in [1], in [2], in [3], in [4], in [5] and in [6] was “inactive” throughout. Moreover, the Potency entry in test [10] is “inactive”. Also, the Potency was 65.8 µM (active) and inactive in test [7]; 38.3 µM (active) and inactive in [8]. Further, in [9], the max activation was -2.2% (inactive).
As for `NNc1ccc(C(=O)O)cc1`, the Potency entry in test [1], in test [2], in test [3], in test [4], in test [5] and in [6] was “inactive” in each case. In [7], the Potency was 43.9 nM (active) and 27.6 nM (active).
In the case of `Cc1[nH]c(=O)c(C#N)cc1-c1ccncc1`, the Potency result in [1], in [2], in [3], in test [4], in test [5] and in [6] was “inactive” throughout. Also, the Potency result in test [10] and in test [8] was “inactive” throughout. The Potency in test [7] is 1.37 µM (active). Besides, the max activation in [9] was 1.02% (inactive).
In the case of `CN(C)c1nc(N(C)C)nc(N(C)C)n1`, the Potency entry in test [1], in [2], in [3], in test [4], in [5] and in test [6] was “inactive” each time.
Take `CC(=O)C1(C)CC2=C(CCCC2(C)C)CC1C` (stereo unspecified): the Potency entry in test [1], in [2], in [3], in [4], in [5] and in [6] was “inactive” in each case. Moreover, the Potency entry in [7] and in test [8] was “inactive” throughout.
Consider `CCCCOCCOCCOCCO`, for which the Potency entry in test [1], in [2], in test [3], in test [4], in test [5] and in [6] was “inactive” each time. The Potency entry in test [7] and in test [8] was “inactive” in each case.
